# The source made the active and inactive calls. How the source made its calls: active means hit-call score of the fitted dose curve at least 0.9, where 1 is the maximum; inactive means score below 0.9.
# Assay: ATG_BRE_CIS: Attagene CIS-FACTORIAL HepG2 Assay for human Bone Morphogenetic Protein (BMP) Response Element (BRE) (AID 2282933)
# Settings: HepG2 BMP response element reporter, Attagene transcription factor profiling; actives raise or lower the signal
# Method: ATG_CIS is a cell-based, multiplexed-readout assay that uses HepG2, a human liver cell line, with measurements taken at 24 hours after chemical dosing in a 24-well plate.ATG_BRE_CIS is one of 52 assay component(s) measured or calculated from the ATG_CIS assay. It is designed to make measurements of mRNA induction, a form of inducible reporter, as detected with fluorescence intensity signals by Reverse transcription polymerase chain reaction (RT-PCR) and Capillary electrophoresis technology.Data from the assay component ATG_BRE_CIS was analyzed into 1 assay endpoint. This assay endpoint, ATG_BRE_CIS, was analyzed with bidirectional fitting relative to DMSO as the negative control and baseline of activity. Using a type of inducible reporter, measures of mRNA for gain or loss-of-signal activity can be used to understand the reporter gene at the transcription factor-level as they relate to the gene SMAD1. Furthermore, this assay endpoint can be referred to as a primary readout, because this assay has produced multiple assay endpoints where this one serves a reporter gene function. To generalize the intended target to other relatable targets, this assay endpoint is annotated to the dna binding intended target family, where the subfamily is Smad protein.
# Human liver HepG2 cells are transiently transfected with multiple reporter transcription units (MRTUs) in 6-well plates using FuGene 6 reagent (Roche; 3 ml FuGene/1 mg DNA). The MRTU constructs are regulated by a cis-regulating element (promoter). […] A major difference between the CIS and TRANS system is that in CIS activities of endogenous TFs are measured, whereas the TRANS assay evaluates changes in activities of exogenous, chimeric NR-Gal4 proteins. […] At the end of 24 hour incubation, total RNA was isolated using TriZol reagent (Invitrogen). The isolated RNA is then reverse-transcribed using oligo(dT) primer and Mo-MLV reverse transcriptase (Invitrogen) with DNAse I (Ambion) treatment for 30 min. The one-tenth of the produced cDNA was amplified by PCR using Taq DNA polymerase (Invitrogen) and two reporter sequence-specific primers. The PCR products were fluorescently labeled by primer extension with 6-arboxyfluorescein (6-FAM) 5'-labeled reporter sequence-specific primer (2 min at 95 C, 20 s at 68 C and 10 min at 72 C) and these products were digested with 5U of HpaI (New England Biolabs) for 2h at 37 C. The fragments were purified using Qiaquick PCR columns (Qiagen), analyzed on an ABI 3130xL genetic analyzer (Applied Biosystems) with peak positions identified by using a set of X-rhodamine (ROX)-labeled MapMarker1000 molecular weight standards (BioVentures). The raw capillary electrophoresis data was processed using Attagraph software (Attagene).
SMILES,outcome,AC50
O=C1OC(=O)c2ccc3c4c(ccc1c24)C(=O)OC3=O,inactive,–
OCCC(O)CO (stereo not given),inactive,–
CCOC(=O)CC(=O)C(F)(F)C(F)(F)F,inactive,–
CC(C)CCCC(C)CCO (stereo not given),inactive,–
OCC(O)CC(F)(F)C(F)(F)C(F)(F)C(F)(F)F (stereo not given),inactive,–
O=C=Nc1cccc2c(N=C=O)cccc12,inactive,–
CN(C(=O)C(F)(F)C(F)(F)C(F)(F)F)[Si](C)(C)C,inactive,–
O=C(c1ccccc1)c1ccc(O)cc1O,inactive,–
CCN(CC)c1ccc(C=O)cc1,inactive,–
Cc1cnccn1,inactive,–
OCC(F)(F)C(F)(F)C(F)(F)C(F)(F)C(F)(F)C(F)(F)CO,inactive,–
CCN(CC)c1ccc(N=Nc2ccccc2)cc1,–,78.8 µM (active)
CCCCOC(=O)C(C)O (stereo not given),inactive,–
CC1=CC2C3C=CC(C3)C2C1C (stereo not given),inactive,–
COCCC(=O)OC,inactive,–
CCN=c1cc2oc3cc(NCC)c(C)cc3c(-c3ccccc3C(=O)OCC)c-2cc1C,inactive,–
CO[Si](CCCOCC1CO1)(OC)OC (stereo not given),inactive,–
COCCOCCC[Si](C)(O[Si](C)(C)C)O[Si](C)(C)C,–,9.13 µM (active)
Oc1ccc(C2(c3ccc(O)c(C4CCCCC4)c3)CCCCC2)cc1C1CCCCC1,inactive,–
OCCCc1cccnc1,inactive,–

SMILES,outcome,AC50
O=C(O)C(F)(F)C(F)(F)C(F)(F)OC(F)(C(F)(F)F)C(F)(F)F,inactive,–
FC(F)(F)C(F)(F)C(F)(F)C(F)(F)C(F)(F)C(F)(F)CC[Si](Cl)(Cl)Cl,inactive,–
C=CC(=O)OCC(F)(F)C(F)(F)C(F)(F)COC(=O)C=C,inactive,–
CCC/C=C/CO,inactive,–
CCC(=O)OC(C)c1ccccc1 (stereo not given),inactive,–
CCCC(=O)OCC(COC(=O)CCC)OC(=O)CCC,–,57.5 µM (active)
O=C(O)C(F)(F)C(F)(F)C(F)(F)C(=O)O,inactive,–
Cc1ccc(S(=O)(=O)C(I)I)cc1,inactive,–
CCOC(C=C(C)CCC=C(C)C)OCC,inactive,–
CO[Si](C)(CCC(F)(F)C(F)(F)C(F)(F)C(F)(F)C(F)(F)C(F)(F)F)OC,inactive,–
CC(C)CC=C(C=O)c1ccccc1,inactive,–
O=C1C=CC(=O)N1c1ccccc1,inactive,–
CCn1c2ccccc2c2ccccc21,–,159 µM (active)
C=C(C)CCCC,inactive,–
CCC(Cc1c(I)cc(I)c(N)c1I)C(=O)O (stereo not given),inactive,–
C#CC(O)CCC (stereo not given),inactive,–
O=C1c2ccccc2C(=O)c2c(Cl)cccc21,inactive,–
CCCCCCCCCCCCC[N+](C)(C)Cc1ccccc1,–,5.63 µM (active)
Cc1cc(O)c(C(C)(C)C)cc1C(C)(C)C,inactive,–
CCOC(=O)C1CC(=O)C(=C(O)C2CC2)C(=O)C1 (stereo not given),inactive,–

# — PubChem BioAssay (EPA / NIEHS)
